In PubChem BioAssay:
Calls of active or inactive are those of the source. Unless noted, how the calls were made is not given here.

What was measured:
[1] = compounds binding Alexa647 anti-His antibody – biochemical, small-molecule microarray, 635 nm fluorescence, artefact control for SMM control protein annotation, primary screen (AID 1128); settings: higher = more signal;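 further: score merges feature fluorescence with signal-to-noise for each printed compound spot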
[2] = tested on: Human papillomavirus type 1a E7 protein (residues 1-88); experiment: HPV1a E7 small-molecule binders, primary screen, biochemical, small-molecule microarray, residues 1-88, 635 nm (AID 1129); settings: small-molecule microarray binding, fluorescence 635 nm; higher = more signal
[3] = molecular target: Focal adhesion kinase 1 (Homo sapiens) (UniProt Q05397); experiment: PTK2 protein binding on printed compound slides – biochemical, small-molecule microarray, 635/667 nm fluorescence, BSA, DTT, primary screen (AID 1130); settings: 635 nm fluorescence, higher = more signal;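 further: composite of spot emission at 667 nm and signal to noise over triplicate slides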
Chain of Focal adhesion kinase 1 (Homo sapiens) (Q05397 whole entry, looked up): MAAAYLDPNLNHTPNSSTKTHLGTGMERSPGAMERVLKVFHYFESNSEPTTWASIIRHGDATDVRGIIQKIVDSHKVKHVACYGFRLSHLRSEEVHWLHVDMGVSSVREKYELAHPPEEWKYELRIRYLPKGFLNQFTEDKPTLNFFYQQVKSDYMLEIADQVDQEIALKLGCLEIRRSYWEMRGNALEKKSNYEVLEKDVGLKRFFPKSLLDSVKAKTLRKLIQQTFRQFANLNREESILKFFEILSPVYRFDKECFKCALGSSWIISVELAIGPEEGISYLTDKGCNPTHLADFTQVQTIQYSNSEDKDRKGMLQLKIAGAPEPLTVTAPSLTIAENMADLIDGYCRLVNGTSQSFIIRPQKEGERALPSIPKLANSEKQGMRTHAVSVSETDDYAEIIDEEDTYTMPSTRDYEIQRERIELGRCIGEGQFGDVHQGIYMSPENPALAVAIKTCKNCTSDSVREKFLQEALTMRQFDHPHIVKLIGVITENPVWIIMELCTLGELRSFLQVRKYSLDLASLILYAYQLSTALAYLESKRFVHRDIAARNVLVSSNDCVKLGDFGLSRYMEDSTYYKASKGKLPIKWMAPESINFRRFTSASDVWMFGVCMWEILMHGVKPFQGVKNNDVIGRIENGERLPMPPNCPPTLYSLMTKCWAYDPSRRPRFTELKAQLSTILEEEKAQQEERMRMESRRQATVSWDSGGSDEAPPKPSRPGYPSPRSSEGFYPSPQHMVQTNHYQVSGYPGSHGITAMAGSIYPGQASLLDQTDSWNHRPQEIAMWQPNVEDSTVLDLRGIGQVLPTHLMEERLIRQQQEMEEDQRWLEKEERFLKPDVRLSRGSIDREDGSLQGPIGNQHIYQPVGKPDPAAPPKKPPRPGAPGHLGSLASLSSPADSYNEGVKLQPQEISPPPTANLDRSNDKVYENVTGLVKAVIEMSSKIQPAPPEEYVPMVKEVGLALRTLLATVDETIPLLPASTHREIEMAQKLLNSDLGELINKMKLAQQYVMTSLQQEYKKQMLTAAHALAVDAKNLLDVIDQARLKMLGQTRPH

[4] = tested on: Fibrinogen (Alexa647-labelled); experiment: Alexa647-fibrinogen binding to printed small molecules – biochemical, small-molecule microarray, 635/667 nm fluorescence, artefact control for SMM control-protein annotation, profiling panel (AID 1131); settings: fibrinogen-A647 binding fluorescence, higher = more signal;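 further: z-score merges 667 nm fluorescence with per-spot signal-to-noise over triplicate slides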
[5] = molecular target: Follistatin (Homo sapiens) (UniProt P19883); experiment: FST protein binding to printed compounds – biochemical, small-molecule microarray, 635/667 nm fluorescence, primary screen (AID 1132); settings: 635 nm fluorescence, higher = more signal
Chain of Follistatin (Homo sapiens) (P19883 whole entry, looked up): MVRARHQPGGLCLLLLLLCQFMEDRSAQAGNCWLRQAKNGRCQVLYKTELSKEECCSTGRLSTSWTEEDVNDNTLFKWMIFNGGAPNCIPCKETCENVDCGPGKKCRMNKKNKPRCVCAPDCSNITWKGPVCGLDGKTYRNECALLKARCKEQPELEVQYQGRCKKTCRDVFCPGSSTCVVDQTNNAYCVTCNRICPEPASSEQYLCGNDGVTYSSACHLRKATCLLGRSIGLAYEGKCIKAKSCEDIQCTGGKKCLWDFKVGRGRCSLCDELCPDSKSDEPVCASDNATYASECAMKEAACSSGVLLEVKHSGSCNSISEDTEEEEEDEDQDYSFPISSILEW

[6] = molecular target: Fibroblast growth factor 2 (Homo sapiens) (UniProt P09038); experiment: basic fibroblast growth factor binding to printed compounds – biochemical, small-molecule microarray, 635/667 nm fluorescence, primary screen (AID 1133); settings: FGF2, fluorescence 635/667, higher = more signal
Chain of Fibroblast growth factor 2 (Homo sapiens) (P09038 whole entry, looked up): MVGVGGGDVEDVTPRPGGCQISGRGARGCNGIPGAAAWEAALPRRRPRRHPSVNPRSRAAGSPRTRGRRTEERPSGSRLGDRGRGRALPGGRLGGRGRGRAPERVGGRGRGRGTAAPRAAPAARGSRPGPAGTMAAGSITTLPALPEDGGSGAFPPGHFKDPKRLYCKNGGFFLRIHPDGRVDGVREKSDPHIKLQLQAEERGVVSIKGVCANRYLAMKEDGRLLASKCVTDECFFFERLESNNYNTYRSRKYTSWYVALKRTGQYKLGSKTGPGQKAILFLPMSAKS

[7] = JC-1 mitochondrial potential readout, lung cancer cells – cell-based, A549, JC-1 fluorescence, basal, 24 h, 100 nL, profiling panel (AID 1138); settings: higher = more signal;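 further: A549 lung adenocarcinoma cells under basal conditions with no added stimulus; test concentration not given here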
Lefty1 = Lefty1 protein binding to printed compounds – biochemical, small-molecule microarray, 635/667 nm fluorescence, primary screen (AID 1139); settings: fluorescence 635/667, higher = more signal
[8] = tested on: wheat germ agglutinin (Triticum aestivum), Alexa647-labelled; experiment: Alexa647-WGA lectin binding to printed small molecules – biochemical, small-molecule microarray, 635/667 nm fluorescence, artefact control for SMM control-protein annotation, profiling panel (AID 1140); settings: WGA-A647 binding, 635 nm fluorescence, higher = more signal;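 further: score merges 667 nm feature emission with signal to noise over triplicate slides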
[9] = molecular target: Luciferin 4-monooxygenase (Photinus pyralis) (UniProt P08659); experiment: inhibition of purified Photinus pyralis luciferase – biochemical, luminescence, purified enzyme, 2006 set, primary screen (AID 1141); settings: purified firefly luciferase, SteadyGlo luminescence, 30 min; higher = more signal, called active from +8 up or from −8 down;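 further: cell-free assay with purified firefly luciferase at 100 ng per well in PBS; test concentration not given here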
Chain of Luciferin 4-monooxygenase (Photinus pyralis) (P08659 whole entry, looked up): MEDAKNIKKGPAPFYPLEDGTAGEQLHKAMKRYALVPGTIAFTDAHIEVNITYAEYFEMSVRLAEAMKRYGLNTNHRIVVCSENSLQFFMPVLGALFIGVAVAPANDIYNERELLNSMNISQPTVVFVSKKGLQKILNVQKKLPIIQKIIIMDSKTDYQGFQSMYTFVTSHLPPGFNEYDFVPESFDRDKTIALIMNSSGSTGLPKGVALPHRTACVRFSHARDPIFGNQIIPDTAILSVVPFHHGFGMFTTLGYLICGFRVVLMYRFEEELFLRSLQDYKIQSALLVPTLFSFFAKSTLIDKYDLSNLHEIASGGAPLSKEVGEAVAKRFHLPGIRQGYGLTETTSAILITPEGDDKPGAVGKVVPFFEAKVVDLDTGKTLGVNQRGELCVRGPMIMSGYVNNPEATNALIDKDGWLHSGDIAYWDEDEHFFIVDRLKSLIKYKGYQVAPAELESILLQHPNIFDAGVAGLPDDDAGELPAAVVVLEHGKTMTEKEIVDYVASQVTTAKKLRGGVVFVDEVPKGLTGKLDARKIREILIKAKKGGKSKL

[10] = tested on: Wnt5a (protein binding on small-molecule microarray); experiment: small molecules binding Wnt5a protein – biophysical, small-molecule microarray, 635/667 nm fluorescence, primary screen (AID 1142); settings: 635 nm fluorescence, higher = more signal;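 further: fluorescence read at 667 nm with signal to noise per printed feature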
[11] = ATP-based viability of Huh7 replicon cells – cell-based, CellTiter-Glo luminescence, basal, 48 h, cytotoxicity control for HCV replication inhibitor project, primary screen (AID 1143); settings: higher = more signal, called active from +8 up or from −8 down;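 further: Huh7 hepatoma cells carrying a hepatitis C replication reporter with no stimulus; test concentration not given here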
[12] = Pseudomonas biofilm growth suppression – PAO1 strain, BacTiter-Glo luminescence, LB-PBS, primary screen (AID 1144); settings: P. aeruginosa PAO1 biofilm, 12 h, higher = more signal
[13] = basal CRE-LacZ reporter activity in PC12 – cell-based, unstimulated, primary screen (AID 1145); settings: no forskolin, luminescence, 4.5 h, higher = more signal, called active from +8 up or from −8 down
[14] = forskolin-driven CRE-LacZ activity in PC12 – cell-based, CRE-LacZ reporter, forskolin-stimulated, primary screen (AID 1146); settings: luminescence, 4.5 h, higher = more signal, called active from +8 up or from −8 down;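 further: PC12 cells with 6xCRE LacZ reporter stimulated by forskolin 10 µM; beta-galactosidase reporter signal reflecting CREB driven transcription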
[15] = molecular target: Streptavidin (Streptomyces avidinii) (UniProt P22629); experiment: compounds binding control protein streptavidin – biophysical, small-molecule microarray, 635/667 nm fluorescence, artefact control for SMM compound annotation, primary screen (AID 1147); settings: higher = more signal;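 further: signal reflects streptavidin binding to arrayed compounds as a control protein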
Chain of Streptavidin (Streptomyces avidinii) (P22629 whole entry, looked up): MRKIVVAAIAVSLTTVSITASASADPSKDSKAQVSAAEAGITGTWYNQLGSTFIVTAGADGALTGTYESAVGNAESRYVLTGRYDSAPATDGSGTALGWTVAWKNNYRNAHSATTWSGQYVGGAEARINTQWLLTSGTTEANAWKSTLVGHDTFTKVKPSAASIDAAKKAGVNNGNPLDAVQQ

[16] = probe aInhba binding on compound microarray – biochemical, small-molecule microarray, 635/667 nm fluorescence, primary screen (AID 1148); settings: higher = more signal;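 further: score merges 667nm spot fluorescence with signal-to-noise for antibody binding to printed compounds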
Torsin-1A (Homo sapiens) [17] = molecular target: Torsin-1A (Homo sapiens) (UniProt O14656); experiment: TOR1A wild-type binding on microarray – cell lysate, small-molecule microarray, lysate, 635/667 nm, primary screen (AID 1149); settings: COS7 hTOR1A-WT lysate, 635 nm fluorescence, higher = more signal
Chain of Torsin-1A (Homo sapiens) (O14656 whole entry, looked up): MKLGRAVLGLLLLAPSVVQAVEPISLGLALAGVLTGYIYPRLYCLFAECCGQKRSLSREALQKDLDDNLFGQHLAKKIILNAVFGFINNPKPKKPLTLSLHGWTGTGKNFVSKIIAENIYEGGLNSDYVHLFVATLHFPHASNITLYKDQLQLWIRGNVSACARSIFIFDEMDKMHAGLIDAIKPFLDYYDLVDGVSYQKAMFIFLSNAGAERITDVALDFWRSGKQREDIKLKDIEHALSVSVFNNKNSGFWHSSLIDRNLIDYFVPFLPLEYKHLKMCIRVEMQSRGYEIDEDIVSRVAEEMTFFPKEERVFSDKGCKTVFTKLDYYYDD

Torsin-1A (Homo sapiens) [18] = molecular target: Torsin-1A (Homo sapiens) (UniProt O14656); experiment: torsin A mutant lysate binding on microarrays – cell lysate, small-molecule microarray, COS7 lysate, 635/667 nm fluorescence, primary screen (AID 1150); settings: COS7 hTOR1A mutant lysate, 635 nm fluorescence, higher = more signal;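 further: score pools 667 nm emission and signal to noise measuring lysate protein binding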
[19] = tested on: Sonic hedgehog protein (Shh); experiment: Sonic hedgehog microarray binding compounds – biochemical, small-molecule microarray, 635/667 nm fluorescence, primary screen (AID 1151); settings: 635 nm fluorescence, higher = more signal;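 further: Shh protein binding to compounds spotted on small-molecule microarray slides; score combines spot fluorescence intensity with signal-to-noise across triplicate slides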

Compound | composite z-score [1] | composite z-score [2] | composite z-score [3] | composite z-score [4] | composite z-score [5] | composite z-score [6] | z-score [7] | composite z-score (Lefty1) | composite z-score [8] | z-score [9] | composite z-score [10] | z-score [11] | z-score [12] | z-score [13] | z-score [14] | composite z-score [15] | composite z-score [16] | composite z-score (Torsin-1A (Homo sapiens) [17]) | composite z-score (Torsin-1A (Homo sapiens) [18]) | composite z-score [19]
COCC(=C=CC[C@@H](O)c1ccccc1OCCO)CCO | 0.0272 | 0.534 | 0.208 | 0.664 | 0.768 | 1.46 | 1.51 | 0.409 | -0.0571 | -2.02 (inactive) | 0.0554 | 0.0309 (inactive) | -0.118 (inactive) | 0.914 (inactive) | -0.732 (inactive) | -0.174 | -0.0074 | 0.635 | 0.518 | 0.156
O=C1C2C=CC(C(O)c3ccc([N+](=O)[O-])cc3)N(Nc3ccc([N+](=O)[O-])cc3)C2C(=O)N1c1ccccc1 (stereo not given) | 0.953 | 1.24 | 0.719 | 0.952 | -0.0127 | -0.519 | -1.95 | -0.139 | 1.37 | 0.319 (inactive) | 0.71 | 0.301 (inactive) | -0.328 (inactive) | -0.228 (inactive) | 0.554 (inactive) | 0.903 | 0.154 | 0.128 | 0.726 | -0.114
CCOC(=O)C[C@H]1[C@H](OC(=O)c2ccc(C(=O)c3ccccc3)cc2)[C@@H](NC(=O)c2ccc(-c3ccccc3)cc2)c2cc(OCCCO)ccc2N1C(=O)c1ccc2ccccc2n1 | 0.128 | 1.01 | 0.0723 | 0.873 | 0.864 | 0.688 | 0.421 | 1.07 | 0.185 | 0.881 (inactive) | 0.599 | -0.0434 (inactive) | -1.22 (inactive) | -0.738 (inactive) | -0.286 (inactive) | 1.44 | -0.102 | 0.274 | 0.408 | 1.11
COc1ccc(O[C@H]2C=C[C@@H](c3ccccc3)O[C@@H]2COC(=O)N2CCCCC2)cc1 | -0.475 | -1.23 | -0.073 | -0.528 | 0.12 | 0.571 | -0.433 | 0.225 | -0.249 | 0.711 (inactive) | -0.19 | -0.259 (inactive) | 0.615 (inactive) | 0.929 (inactive) | 0.197 (inactive) | -0.221 | -0.108 | 0.205 | 0.125 | 0.147
COC(=O)CC=C[C@H](C)[C@H](CO)NS(=O)(=O)c1ccc(C)cc1 | 0.422 | 0.447 | 0.265 | 0.466 | 0.525 | 0.621 | -0.655 | 0.701 | -0.037 | -0.54 (inactive) | 0.378 | -1.27 (inactive) | -0.0262 (inactive) | -0.434 (inactive) | -0.692 (inactive) | 0.293 | -0.122 | 0.375 | 0.0191 | 0.82
C=CCN1C(=O)[C@]2(O[C@H](CCn3cc(CCO)nn3)[C@@H]([Si](C)(C)c3ccc(OC)cc3)[C@@H]2C)c2cc(N3CCOC3=O)ccc21 | 0.766 | 1.2 | 0.469 | 0.338 | -0.293 | -0.0054 | 0.982 | 0.0269 | 0.574 | -1.8 (inactive) | -0.246 | -4.23 (inactive) | -0.771 (inactive) | 7.08 (inactive) | 0.144 (inactive) | 1.32 | -0.253 | 0.419 | 0.855 | 0.6
CN(C)CCCNC(=O)[C@@H]1c2ccccc2C(=O)N(Cc2cc(F)cc(C(F)(F)F)c2)[C@H]1c1ccc(CO)cc1 | 0.77 | 1.07 | -0.0288 | 0.216 | 1.28 | 0.309 | -0.00183 | -0.271 | 0.039 | 0.0764 (inactive) | 0.095 | -1.77 (inactive) | -0.101 (inactive) | 0.351 (inactive) | 0.159 (inactive) | -0.621 | -0.0849 | 0.65 | -0.348 | 0.388
CC(C)=CCCC(C)=CCON=C1[C@H]2CCn3c(=O)n(C)c(=O)n3[C@H]2[C@H](O)[C@@H]2O[C@H]12 | 0.957 | 0.968 | -0.236 | 0.674 | 0.865 | 0.896 | 0.637 | 1.37 | 0.115 | -0.284 (inactive) | 0.287 | 0.583 (inactive) | 1.13 (inactive) | 0.519 (inactive) | -0.0697 (inactive) | 0.203 | -0.12 | 1.15 | 0.898 | 1.98
COC(=O)CC=C[C@@H](C)[C@H](OC)c1ccccc1Br | -0.457 | 0.0434 | -0.0378 | -0.47 | 0.209 | 0.182 | 0.688 | 0.0835 | -0.602 | -0.384 (inactive) | -0.0438 | 0.266 (inactive) | 0.189 (inactive) | -0.971 (inactive) | -0.868 (inactive) | -0.112 | -0.128 | 0.258 | 0.466 | 0.153
